From PubChem BioAssay AID485270 (The Scripps Research Institute Molecular Screening Center, 2010)
In all, about 330,000 compounds went through this assay and about 5,800 (1.8%) were called active. Rule as the data show it: active = inhibition mostly above about 38% (no sharp cut-off); inactive = mostly below about 40%. The sample as a whole holds a higher share of actives than the screen did.

Molecular target: Orexin/Hypocretin receptor type 1 (Homo sapiens) (UniProt O43613)
Assay: antagonists of human orexin 1 receptor (OX1R) (AID 485270);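 also: 0% = agonist challenge alone and 100% = reference antagonist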
Conditions: OX1R-expressing cells, FRET antagonist read-out; at 6.6 µM; hits give high values

Chain of Orexin/Hypocretin receptor type 1 (Homo sapiens) (O43613 whole entry, looked up): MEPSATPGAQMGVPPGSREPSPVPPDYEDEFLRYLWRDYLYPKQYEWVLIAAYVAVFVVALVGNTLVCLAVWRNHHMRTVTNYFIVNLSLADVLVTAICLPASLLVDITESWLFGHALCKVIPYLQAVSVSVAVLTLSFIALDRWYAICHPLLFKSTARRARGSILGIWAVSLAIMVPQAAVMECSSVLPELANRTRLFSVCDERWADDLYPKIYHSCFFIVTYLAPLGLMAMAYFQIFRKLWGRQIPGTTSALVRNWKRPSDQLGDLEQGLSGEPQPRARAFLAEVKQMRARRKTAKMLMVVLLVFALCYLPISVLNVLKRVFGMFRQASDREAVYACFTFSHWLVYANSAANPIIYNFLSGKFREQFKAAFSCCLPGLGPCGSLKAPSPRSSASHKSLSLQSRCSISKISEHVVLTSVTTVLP

inhibition, inactive:
O=C1OCCN1C(=O)[C@H]1[C@H](c2ccc(F)cc2)C(c2ccccc2)=NN1c1ccc(Br)cc1 7.86%, O=C(Nc1cccc(S(=O)(=O)N2CCCCC2)c1)c1cncc(Br)c1 -0.59%, Cc1ccc(-c2c(C)n([O-])c3c([n+]2=O)CCC3)cc1 22.7%, COc1cccc(NC(=O)CSc2nnc(C3CCCCC3)n2N)c1 6.23%, O=C(OCC(=O)N1CCN(C(=O)c2ccco2)CC1)c1c(Cl)cccc1Cl 9.98%, COc1ccc(-c2c(C#Cc3ccsc3)c3cc(-c4ccc(CN5CCOCC5)cc4)ccc3n2C)cc1 8.67%, O=C(OCC(=O)N1CCCCC1)c1ccc(OC(F)(F)F)cc1 10.9%, O=C(Nc1ccccc1C(=O)Nc1ccncc1)c1ccc([N+](=O)[O-])cc1 16.2%, Cc1ccc(C(=O)NNC(=O)c2ccc3c(c2)OCCO3)cc1 8.1%, Oc1ccc(N=Cc2sc3ccccc3c2Cl)cc1 36.6%, CCOc1cccc(/C=C/c2ccc3ccccc3n2)c1OC(C)=O 58.1%, N#CC(=C1CCCC1)c1nc(-c2ccc(Cl)cc2)cs1 20.1%, CN(CC(=O)Nc1ccc(C(N)=O)cc1)S(=O)(=O)c1ccc2c(c1)OCCO2 6.44%, COc1ccccc1N(CC(=O)N1CCCCC1)S(=O)(=O)c1ccccc1 13.9%, COc1ccc(NC(=O)c2ccccc2[N+](=O)[O-])cc1OC 10.8%, COc1cc(NC(=O)COC(=O)c2cc(S(=O)(=O)N3CCOCC3)ccc2F)cc(OC)c1 15.3%, Cc1ccc(C(=O)Nc2ccccc2-c2ccccc2)cc1S(=O)(=O)Nc1ccccc1 5.71%, CC1O[C@@H](OC2C(O)C(C)O[C@H](OC(=O)[C@]34CCC(C)(C)C[C@H]3C3=CCC5[C@@]6(C)CC(O)C(O[C@@H]7OC(CO)C(O)[C@@H](O)[C@@H]7O)[C@@](C)(C(=O)O)C6CC[C@@]5(C)[C@]3(CO)CC4)C2O[C@H]2OC(C)[C@@H](O[C@@H]3OCC(O[C@@H]4OC(CO)C(O)[C@H](O)C4O)[C@@H](O)[C@@H]3O)[C@H](O)C2O)C(O)C(O)C1O (stereo not given in full) 10.6%, COCCCNC(=S)NC(=O)c1ccccc1 6.25%, Nc1cccnc1Sc1ccccc1 15.4%, COc1ccc(N2CCN(c3ccc([N+](=O)[O-])cc3Cl)CC2)cc1 11.7%, C[C@H](CO)N1C[C@H](C)[C@H](CN(C)C(=O)Nc2ccc(C(F)(F)F)cc2)Oc2c(NC(=O)c3ccncc3)cccc2C1=O 12.5%, CCOc1cc(/C=N/NC(=O)c2cccc(S(=O)(=O)N3CCOCC3)c2)ccc1OCC(=O)N(C)C 10%, CC(=O)Oc1cccc(C(=O)Nc2ccccc2NC(=O)c2cccc(OC(C)=O)c2)c1 6.54%, CCN(c1ccccc1)S(=O)(=O)c1ccc(C(=O)Nc2ccccc2OC)cc1 14%, Cc1nc(-c2ccc([N+](=O)[O-])cc2)c(-c2ccccc2)o1 5.07%, O=C(CN1C(=O)NC2(CCOc3ccccc32)C1=O)Nc1cccc([N+](=O)[O-])c1 (stereo not given) 7.29%, CC1Cc2cc(/C(O)=C3\C(=O)C(=O)N(CCN4CCOCC4)C3c3ccccc3F)ccc2O1 (stereo not given) 6.48%, CNc1ccc([N+](=O)[O-])cc1C(=O)O 17.5%, Cc1ccc(S(=O)(=O)Nc2ccc(F)c(S(=O)(=O)N3CCOCC3)c2)cc1 21.7%, CC(=O)C[C@H](O)CC(=O)[C@@H]1OC(=O)[C@@H](C)C/C=C\Cc2ccccc21 0.77%, CN1CCN(/N=C2/C(=O)Nc3ccc([N+](=O)[O-])cc32)CC1 72.6%, CC1CCCCN1CCCNC(=O)Cn1ncc2c([nH]c3ccccc32)c1=O (stereo not given) 4.31%, O=C1CCC/C=C/C[C@@H](CC(=O)N(CCO)Cc2ccccc2)C(=O)NC[C@H](c2ccccc2)O1 2.58%, CCc1ccc(C(=O)N2CCN(S(=O)(=O)c3sc(C(=O)O)c(C)c3C(=O)O)CC2)cc1 0.64%, COc1cccc(NC(=O)CN(C)C(=O)Cc2ccc(Cl)cc2Cl)c1 17.8%, CCN(CC(=O)NC(C)C)C(=O)c1cc(S(=O)(=O)N2CCCCC2)ccc1N1CCCCC1 4.56%, CC1CCN(c2ccc([N+](=O)[O-])cc2C(N)=O)CC1 65.8%, O=C(COC(=O)c1n[nH]c2ccccc12)Nc1ccccc1Br 19.4%, O=S(=O)(Nc1ncnc2sccc12)c1cccc(F)c1 3.31%, CC[C@]12c3[nH]c4ccc(OC)cc4c3CCN1C(=O)C(CC(=O)NCc1ccco1)C[C@@H]2C(=O)N1CCN(C(=O)C2CC2)CC1 (stereo not given in full) 6.49%, CCCCNC(=O)C(C)N(CCN(C)C)C(=O)CCCCCN1C(=O)NC(c2ccc(Cl)cc2)C(C(=O)OCc2ccccc2)=C1C (stereo not given) 7.69%

inhibition, active:
CC1CCCCC1NC(=O)CCS(=O)(=O)c1cccc2nonc12 (stereo not given) 57.3%, COC(=O)CNC(=O)c1ccc2c(c1)S(=O)(=O)c1ccccc1C2=O 172%, COc1ccc(S(=O)(=O)NC(C)c2ccccc2)cc1C(=O)N1CCCCC1 (stereo not given) 78.9%, Cc1ccc2cccc(O)c2[n+]1[O-] 53.1%, CC(C)(C)c1cc(C(=O)N/N=C/c2ccc([N+](=O)[O-])s2)n[nH]1 56.3%, O=C1NC(=O)C2C1C(c1ccc([N+](=O)[O-])cc1)=NN2Cc1ccccc1 (stereo not given) 75.4%, COc1ccc(/C=C2\SC(=O)N(CCC(=O)NC3CCS(=O)(=O)C3)C2=O)cc1 (stereo not given) 49.4%, Cc1ccc(-n2[nH]c(C)c(/C=N/N3C(=O)c4cccc5cccc(c45)C3=O)c2=O)cc1 67%, CNC(=O)c1cccc2nc3ccccc3nc12 61.4%, CN(CCO)S(=O)(=O)c1ccc2c(c1)C(=O)c1cc(S(=O)(=O)N(C)CCO)ccc1-2 57.6%, CC(=O)N1CCCc2cc(S(=O)(=O)N3CCCC(C(=O)N4CCN(c5cccc(Cl)c5)CC4)C3)ccc21 (stereo not given) 39.7%, COc1cc(NC(=O)c2ccccc2NS(=O)(=O)c2ccc(Cl)s2)cc(OC)c1 72.7%, Cc1oc2c(c1C(=O)N1CCOCC1)C(=O)c1ccccc1C2=O 90.1%
